Our source for the INHIBITION values is ChEMBL document CHEMBL4513216, “Probing the Open Global Health Chemical Diversity Library for Multistage-Active Starting Points for Next-Generation Antimalarials” (ACS Infect Dis, 2020).

Hit rate of the full screen: of about 69,000 compounds, about 8,600 (12%) showed an effect of 50% or more. The list comes from a sample in which strong results are over-represented; it also holds similar structures and randomly drawn compounds.

In this assay the test system is Plasmodium berghei. As to the kind of experiment: Screen against P. berghei liver stage (PbLuc), transformed with Luciferase, at 10uM. The format is functional, HepG2. To be noted: tested at 10 uM.
Consider `Cc1noc(C)c1CN1CCC2(COCc3cnc(N(C)C)nc32)C1` (configuration not stated), for which the INHIBITION was found to be 1.9%. In the case of `O=C(NCC1CCOCC1)c1cc(-c2ccncc2)c2cnccc2n1`, the INHIBITION is 17.4%. The result for `COCCc1noc(CNC2CCCC(C)(C)C2)n1` (configuration not stated) reads 20.2%. As to `Cc1noc(C)c1S(=O)(=O)N(C)Cc1nn(C)c(Cl)c1Cl`, the INHIBITION is 15.9%. Take `Cc1cc(C)n(CC2CCCCN2CC(=O)Nc2nnc(C)s2)n1` (configuration not stated): the INHIBITION was -16.5%. Under `Cc1ccc2c(n1)N(CC1CC1)CCN(C(=O)NC1CC1)C2` stands 30.3%; under `OCCNc1nccc(-c2c[nH]nc2-c2ccco2)n1`, -43.4%; under `Cc1cnc(N2CCCC3(COCCN(c4ccc(C)nn4)C3)C2)nc1` (configuration not stated), 52.6%.

For the molecule `CCN(CC)S(=O)(=O)c1ccc(CNC(=O)N2CCC(C#N)CC2)cc1`, the INHIBITION is on record as 45.7%. The result for `O=C(CSc1ccccn1)N1C[C@@H]2CC[C@H]1CN(Cc1cscn1)C2` reads -38.9%. Turning to `Cn1cnc2cc(C(=O)N3CCN(CCO)[C@@H]4CS(=O)(=O)C[C@@H]43)ccc21`, the INHIBITION stood at 73.6%.

On to `COc1cc(C(C)=O)ccc1OCC(=O)c1cccn1C`, for which the INHIBITION was 41.3%.

As to `COc1c(C)cnc(CN2CCCC2c2noc(C3CC3)n2)c1C` (configuration not stated), the INHIBITION was 21.3%. Under `c1ncn(CC2CCCN(Cc3csc(-c4ccsc4)n3)C2)n1` (configuration not stated) stands -12.2%; under `CCN1CCN(CC(=O)N2CCOC(Cc3ccc(OC)cc3)C2)CC1` (configuration not stated), -42.1%. Under `CCOc1ccc(Cl)c(C(=O)N2CCCC(c3cc(C)[nH]n3)C2)n1` (configuration not stated) stands -4.13%; under `Cc1cnn(CC(C)Nc2nc(C)cc(N(C)C)n2)c1` (configuration not stated), 15.6%. Consider `CCc1nc(CN2CCOC(CNc3cccnn3)C2)cs1` (configuration not stated), for which the INHIBITION is listed as 41.5%.

With `c1csc(CN2Cc3nc(CN4CCCC4)oc3C2)c1`, the INHIBITION was found to be 33.5%.

As to `CN(C)c1cc(CNC(=O)c2cccnc2O)ccn1`, the INHIBITION was 9.64%. In the case of `c1cncc(COCC2CC[C@H]3[C@H](CCN3CC3CCOCC3)O2)c1` (some centres not stated), the INHIBITION turned out to be 78.8%. Under `COc1ccccc1-n1nc(-c2ccco2)n(CC(N)=O)c1=O` stands 30.9%; under `c1ccc2nc(N3CCOC(Cn4cccn4)C3)cnc2c1` (configuration not stated), -34%; under `COc1ccc(OC)c(NC(=O)CSc2ccc3nncn3n2)c1`, 7.25%. With `Fc1ccc(CN2CCCCC2Cn2cncn2)c2ncccc12` (configuration not stated), the INHIBITION is recorded as 21.6%. `Cc1nc(CC(=O)NCc2csc(N3CCCC3)n2)cs1`: the INHIBITION was found to be 70.3%. The result for `CC(Cn1cc(Br)cn1)C(=O)Nc1ccc(C(N)=O)cc1` (configuration not stated) reads 72.7%; that for `CCOC1CCCN(C(=O)c2nn(-c3ccccc3F)cc2O)C1` (configuration not stated), 11.2%; that for `Cc1ccccc1C(=O)N1CC[C@@H]2CN(c3ncccn3)CCO[C@@H]2C1`, 47.4%. Under `N#Cc1ccc(CNc2cccc(C(=O)N3CCOCC3)c2)cc1` stands 24.2%; under `CCCC(NC(=O)c1ccc(C)cc1C)c1nnn[nH]1` (configuration not stated), 43.1%. In the case of `CC[C@@H](CO)NC(=O)c1cccc(CCC(C)(C)O)c1`, the INHIBITION is 5.78%. As for `Cc1nc(CN2CCOCC3(CCN(c4ncccn4)CC3)C2)cs1`, the INHIBITION is on record as 27.6%.

In the case of `O=C(c1noc2c1CCCC2)N1CCCC(c2nccs2)C1` (configuration not stated), the INHIBITION is 13.7%.

With `CC(C)OCCS(=O)(=O)N1CCN(Cc2cccn2C)CC1`, the INHIBITION turned out to be 4.1%. In the case of `O=C1CC2(CCN(Cc3ncc[nH]3)CC2)CN1Cc1cc(F)cc(F)c1`, the INHIBITION turned out to be -6.05%.

As to `Cc1ccc(C)c(OCc2cc(C(=O)N(C)CC(O)CO)no2)c1` (configuration not stated), the INHIBITION was 10.4%.

As for `COc1coc(CN2CCCC(CCc3ccccc3F)C2)cc1=O` (configuration not stated), the INHIBITION was determined as 60.4%.

On to `COc1ccccc1CNC(Cc1cccs1)c1nc(C)cs1` (configuration not stated), for which the INHIBITION was determined as 47.2%. For `Cn1nccc1C(=O)NCCN1CCC(O)(c2ccc(F)cc2)CC1`, the INHIBITION is 14.65%.

Take `O=C(COc1ccc(-n2cccn2)nn1)NC1CCCCC1`: the INHIBITION is recorded as -10.6%. Regarding `Cc1csc(CN(C)C(=O)c2cccc(CCC(C)(C)O)c2)n1`, the INHIBITION amounted to 34.9%.

On to `O=C(Cc1cccs1)N1CCC2(CC1)COCCN2CC1CC1`, for which the INHIBITION was 21.7%. Under `CCOCCC(=O)NCc1ccnc(NC2CC2)c1` stands 41.5%.

With `O=S(=O)(N1CCOCC1)N1CCCC(c2ccccn2)C1` (configuration not stated), the INHIBITION is 15.99%. The result for `CC(C)c1nc2c(n1C)CCN(CC(=O)Nc1ccnn1C(C)C)C2` reads 27.4%; that for `Cc1cc(C)n(CCC(=O)N2CCCC(n3nc(C)nc3C)C2)n1` (configuration not stated), 30.2%. For the molecule `CC(=O)N1CCC(c2nccnc2-c2ccc(F)cc2)CC1`, the INHIBITION came out at 43.6%. Under `O[C@@H]1CN(CC2CC2)CC[C@H]1N1CCN(c2ccccc2F)CC1` stands 53.6%; under `C[C@@H]1CN(CC(=O)NCc2ccccn2)C[C@]1(C)O`, 19.8%. The result for `O=C(c1ccc(-n2ccnc2)cc1)N1CCCC(n2ccnc2)C1` (configuration not stated) reads 2.3%; that for `CCC(NC(=O)NCc1cccc(N(C)C)n1)c1cccs1` (configuration not stated), -6.46%; that for `CNc1cc(C2CCCN(Cc3ccccc3OCC(=O)O)C2)ccn1` (configuration not stated), 18.3%.

Turning to `COc1coc(CN2CCCC(CCc3ccccc3C)C2)cc1=O` (configuration not stated), the INHIBITION turned out to be 46.4%. With `Cc1cccc(N2CC3(CCN(C(=O)NC(C)C)C3)CC2=O)c1` (configuration not stated), the INHIBITION worked out at 14.6%. As to `CCOC(=O)c1cccc(N2CCCC3(CCC(=O)N(C4CC4)C3)C2)n1` (configuration not stated), the INHIBITION was determined as 28.7%. The result for `COCC1COCCC12CCN(CCc1ccccc1)CC2` (configuration not stated) reads 2.3%; that for `CCc1nc(CN2CCOC(Cn3nc(C)cc3C)C2)no1` (configuration not stated), -0.219%. Under `CCc1nccn1C1CCCN(C(=O)c2ccoc2C)C1` (configuration not stated) stands 21.6%; under `COc1coc(CN2CCCC(CCc3c(F)cccc3F)C2)cc1=O` (configuration not stated), 56.3%; under `CCC(C(=O)N(Cc1ccccc1OC)C1CC1)n1cccn1` (configuration not stated), 61%. Under `O=C(NC1CCCN(Cc2c(F)cccc2F)C1)c1cnccn1` (configuration not stated) stands 23.7%. In the case of `Cc1c(C(=O)NCc2ccnc(OCC(F)(F)F)c2)cnn1C`, the INHIBITION is -6.11%.

Consider `CC(=O)Cc1c(C)nn(-c2cncc(N)c2)c1C`, for which the INHIBITION is 11.5%.

With `Cn1c(CN2CCC(OCc3cccnc3)CC2)cc2ccccc21`, the INHIBITION was determined as 56.2%. Under `CN1CCN(C2CCN(CCOc3cccc(Cl)c3)CC2)C1=O` stands 51.1%; under `COc1ccc(N2CCC(N(C)C(=O)Nc3ccncc3)CC2)cc1`, 52.8%; under `O=C(C1CC1)N1CC[C@H]2[C@@H]1CCC(=O)N2c1ccccc1`, 12.1%. For the molecule `CC(C)(Oc1ccc(F)cc1)C(=O)NCc1ccco1`, the INHIBITION is -0.797%.

`O=C(c1cnccn1)N1CCN2C[C@H](Oc3cccc(F)c3)C[C@H]2C1`: the INHIBITION was 47.5%. The result for `O=S(=O)(CC1CCCCO1)Nc1cnn(Cc2ccccc2)c1` (configuration not stated) reads 33.7%; that for `Cc1ccc(CN(CCCN(C)C)Cc2cnc(N(C)C)nc2)o1`, 15.395%; that for `CCc1nc2ccccc2c(=O)n1CC1(O)CCN(S(C)(=O)=O)CC1`, 52.9%. Under `CCc1nsc(N2CCCN(C(=O)COc3ccccc3)CC2)n1` stands 53.8%; under `COc1ccc2c(c1)OCC(CNC(=O)CCc1c(C)n[nH]c1C)C2` (configuration not stated), 35%; under `CN1CCN(c2ccc(NCc3ccc([S+](C)[O-])cc3)cn2)CC1` (configuration not stated), 47.4%. For `O=C(CCC1CCCC1)N1C[C@@H]2CC[C@H]1CN(Cc1ccncc1)C2`, the INHIBITION is 27.6%. With `CN(C)c1cc(C2CCCN2)ccn1` (configuration not stated), the INHIBITION turned out to be 33.54%.

In the case of `COc1ccc(Cl)cc1C(=O)NCCNc1cnccn1`, the INHIBITION was -21.8%. The result for `CCS(=O)(=O)NCc1cc(Br)c(OC)c(OC)c1` reads 51.3%; that for `Cc1oc(-c2ccsc2)nc1CNCCn1cccn1`, 53.4%. As to `CCn1ccc(-c2cc(C(=O)O)n3nc(C(F)(F)F)c(Br)c3n2)n1`, the INHIBITION came to 11.2%. Under `O=C(c1ccc(S(=O)(=O)N2CCNCC2)cc1)N1CCCC(O)C1` (configuration not stated) stands 13.3%; under `CCc1ccc(NC(=O)CC2Cn3ncnc3NC2=O)cc1` (configuration not stated), -4.76%; under `CCn1c(C)cc(C(=O)N2CCC(NC(=O)c3ccc(C)o3)CC2)c1C`, 74%. In the case of `COc1ccc(N2CCN(Cc3nc(CSC)no3)C(C)C2=O)cc1` (configuration not stated), the INHIBITION is on record as -0.55%. For the molecule `CS(=O)(=O)N1CCCC1c1cccc(Cc2ccccc2F)n1` (configuration not stated), the INHIBITION was -51.4%.

In the case of `c1ccc(Oc2ccc(OC34CCCN(CC3)C4)cc2)cc1` (configuration not stated), the INHIBITION is listed as 57.6%.

For the molecule `COC(=O)[C@H](CSC)Nc1nc(C2CCCC2)nc2c1cnn2C`, the INHIBITION is on record as 52.6%. The result for `CN(C)C(=O)CN1CC[C@]2(CN(CC3CC3)C[C@H]2c2ccccc2)C1=O` reads 26.5%; that for `CC(O)CN1CCc2[nH]nc(C(c3ccccc3)c3ccccc3)c2C1` (configuration not stated), -12.1%; that for `CS(=O)(=O)N1CCCCCC1C1CCN(Cc2nc(C3CC3)no2)CC1` (configuration not stated), 29.1%. The result for `Cc1nc2ccc(C(=O)N3CC[C@H](O)[C@@H](N4CCOCC4)CC3)cc2[nH]1` reads -5.71%; that for `CCOCCCNC(=O)C(NC(=O)Cc1cccs1)c1ccc(C)cc1` (configuration not stated), 54%; that for `Cc1cccc(CN2C[C@@H]3COC[C@]3(CNC(=O)c3ccno3)C2)n1`, -30%.

Turning to `CCc1nccn1CC(=O)Nc1cccc(C(=O)N(C)C)c1`, the INHIBITION is given as 0.0996%. As to `CCNC(=O)N1CCC(NC(=O)NCCCc2cccc(F)c2)C1` (configuration not stated), the INHIBITION is on record as 35%. `Cc1nn(CCC(=O)N2CCN(Cc3cnn(C)c3C)CC2)c(C)c1Br`: the INHIBITION is recorded as 43.4%.

For `CSc1nccc(N2C[C@H]3CC[C@@H](C2)N(CC2CCC2)C3=O)n1`, the INHIBITION was 22.3%. As for `Cc1ccc(-c2ccnc(NCC(O)c3ccc(O)cc3)n2)c(C)n1` (configuration not stated), the INHIBITION is listed as 37.8%.

In the case of `O=C(CCC1CCN(Cc2ncc[nH]2)CC1)Nc1ccccc1Cl`, the INHIBITION worked out at 38.5%.

Turning to `Cc1ccc(C2CN(C(=O)c3c(C)cc(C)[nH]c3=O)CCO2)c(C)c1` (configuration not stated), the INHIBITION is 55%. For `CC(C(=O)NC(N)=O)N1CCN(c2ccc(C#N)cc2F)CC1` (configuration not stated), the INHIBITION amounted to -45%.

Regarding `CS(=O)(=O)N1CCOCC12CCN(Cc1ccoc1)CC2`, the INHIBITION was determined as 34.5%.

For the molecule `COC(=O)CCCC(=O)N1CCCCC1c1ccc(F)cc1` (configuration not stated), the INHIBITION was 34.1%.

`O=C(N1CCCC(n2cncn2)C1)C1(c2ccccc2F)CCCC1` (configuration not stated): the INHIBITION is 22.3%. Under `Cc1cccc2c1ccn2CC(=O)O` stands 35%.
